# Results as given in PubChem BioAssay (Tox21).
# “And” between values parts separate entries of the source, which are not always exact repeats. Equal entries are not always repeated. Inconclusive results are not listed. A call without a number means that no potency is given here. Some structures have more than one record in an assay (separate samples or runs), and their calls can disagree. The source made the active and inactive calls. Unless noted, calls follow the shape of the dose curve; as a rule, active = well fitted curve in the direction sought with a large enough effect in the repeat runs; inconclusive = weak or mixed curves; inactive = no such curve, though single readings can be large; an effect the other way counts as inactive or inconclusive.
# Columns and labels:
# [1] = qHTS assay to identify small molecule agonists of the sonic hedgehog signaling (Shh) pathway (AID 1259368; calls by dose curve;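 also: NIH/3T3-derived 3T3Gli1-Luc cells carrying a stable Gli1-driven firefly luciferase reporter; series mostly up to about 92 µM; nearly all actives have a fitted effect of over 15% in size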)
# Summary of the method: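 Read-out: firefly luciferase luminescence from a Gli1 response element reporter stably integrated in NIH/3T3-derived 3T3Gli1-Luc cells, measured 30 min at room temperature after reagent addition. Compound exposure lasted 24 hr at 37 C, 5% CO2.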
# [2] = qHTS assay to identify small molecule antagonists of the sonic hedgehog signaling (Shh) pathway (AID 1259369; calls by dose curve; also: nearly all actives have a fitted effect of over 45% in size)
# Summary of the method: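 Luminescence readout: firefly Luc under Gli1 response element in 3T3Gli1-Luc cells (NIH/3T3 clone). Antagonist mode, stimulation by conditioned medium; compound exposure 24hr at 37 C, 5% CO2.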
# [3] = molecular target: Estrogen receptor beta (Homo sapiens) (UniProt Q92731); test: qHTS assay to identify small molecule agonists of the estrogen receptor beta (ER-beta) signaling pathway (AID 1259377; active = well fitted activation curve with a large enough effect in the signal ratio in the repeat runs, not every such curve was filed as active; the % refers to the signal ratio)
# Summary of the method: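 Screening used GripTite ER-beta-UAS-bla cells held in 2% charcoal-stripped FBS medium. After overnight (16 hr) compound incubation at 37C, beta-lactamase activity was detected with a FRET substrate by fluorescence.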
# [4] = molecular target: Estrogen receptor beta (Homo sapiens) (UniProt Q92731); test: qHTS assay to identify small molecule antagonists of the estrogen receptor beta (ER-beta) signaling pathway (AID 1259378; active = well fitted inhibition curve with a large enough effect in the signal ratio in the repeat runs, not every such curve was filed as active; the % refers to the signal ratio)
# Summary of the method: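 ER-beta-UAS-bla HEK293T cells in 2% charcoal-stripped FBS medium treated with compound plus 1nM final 17-beta-estradiol for 16 hr at 37C. Beta-lactamase reporter read by FRET substrate fluorescence after 2 hours at room temperature.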
# [5] = qHTS assay to identify small molecule agonists of the androgen receptor (AR) signaling pathway in the presence of an antagonist - cell viability counter screen (AID 1259379);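 also: MDA-kb2 human breast cancer cells carrying an MMTV luciferase reporter; series mostly up to about 92 µM; nearly all actives have a fitted effect of over 25% in size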
# Summary of the method: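 Viability counter screen: CellTiter-Fluor fluorescence, measured in the same wells as the luciferase read-out. MDA-kb2 cells, 3,000/well, with nilutamide at 3.0uM final and compounds at 15 concentrations, 16 hr at 37C, 0% CO2.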
# [6] = qHTS assay to identify small molecule agonists of the estrogen receptor beta (ER-beta) signaling pathway - cell viability counter screen (AID 1259380); also: nearly all actives have a fitted effect of over 30% in size; also: potency is read from the fitted curve at half-maximal effect
# Summary of the method: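 Luminescence read-out (CellTiter-Glo, 30 min, room temp) taken in the same wells as the beta-lactamase reporter assay; ER-beta-UAS-bla HEK293T cells exposed to DMSO-dissolved compounds for 16 hr at 37C in 2% charcoal-stripped FBS medium.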
# [7] = molecular target: Androgen receptor (Homo sapiens) (UniProt P10275); test: qHTS assay to identify small molecule agonists of the androgen receptor (AR) signaling pathway in the presence of an antagonist (AID 1259381; calls by dose curve; also: nearly all actives have a fitted effect of over 15% in size)
# Summary of the method: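 Luciferase read-out (ONE-Glo, 30min room temperature) in MDA-kb2 MMTV-reporter cells; agonist mode run in presence of AR antagonist nilutamide, 3.0uM final. Compounds tested as 15-point series, 16hr exposure at 37C, 0% CO2.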
# [8] = qHTS assay to identify small molecule antagonists of the estrogen receptor beta (ER-beta) signaling pathway - cell viability counter screen (AID 1259382); also: series mostly up to about 92 µM; nearly all actives have a fitted effect of over 55% in size
# Summary of the method: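 Luminescent ATP read-out (CellTiter-Glo, 30 min, RT) taken in the same wells as the bla reporter assay. HEK293T ER-beta-UAS-bla cells in 2% charcoal-stripped FBS were exposed to compounds with 1nM E2 for 16 hr at 37C.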
# [9] = molecular target: Estrogen receptor (Homo sapiens) (UniProt P03372); test: qHTS assay to identify small molecule agonists of the estrogen receptor alpha (ER-alpha) signaling pathway in the presence of an antagonist (AID 1259383; calls by dose curve; also: top concentration of the series differs between compounds; nearly all actives have a fitted effect of over 15% in size)
# Summary of the method: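 Luciferase luminescence (ONE-Glo, 30min at room temperature) measured in VM7Luc4E2 cells after 22hr compound exposure at 15 concentrations, with 10.0nM ICI-182,780 final present; cells express endogenous ER-alpha and carry four EREs upstream of luciferase.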
# [10] = qHTS assay to identify small molecule agonists of the estrogen receptor alpha (ER-alpha) signaling pathway in the presence of an antagonist - cell viability counter screen (AID 1259386);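 also: series mostly up to about 92 µM; cells exposed to compounds for 22 h at 37 °C before the viability read; nearly all actives have a fitted effect of over 30% in size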
# Summary of the method: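 Read-out: CellTiter-Fluor fluorescence after 1hr reagent incubation, measured in the same wells as the luciferase readout. VM7Luc4E2 cells were exposed to 15 compound concentrations with 10.0nM ICI-182,780 for 22hr at 37C.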
# [11] = molecular target: Progesterone receptor (Homo sapiens) (UniProt P06401); test: qHTS assay to identify small molecule agonists of the progesterone receptor (PR) signaling pathway (AID 1346784; calls by dose curve; also: nearly all actives have a fitted effect of over 30% in size)
# Summary of the method: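 Seed PR-UAS-bla HEK 293T cells (2% charcoal-stripped FBS), incubate 6 hr at 37C; add compounds in DMSO, 16 hr at 37C; add LiveBLAzer B/G substrate, 2 hr RT; read fluorescence intensity.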
# [12] = molecular target: Progesterone receptor (Homo sapiens) (UniProt P06401); test: qHTS assay to identify small molecule antagonists of the progesterone receptor (PR) signaling pathway (AID 1346795; active = well fitted inhibition curve with a large enough effect in the signal ratio in the repeat runs, not every such curve was filed as active; the % refers to the signal ratio)
# Summary of the method: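 Screening used a GripTite HEK293T line with PR-responsive UAS-beta-lactamase. Cells were challenged with compound in the presence of 1 nM R5020 final for 16 hr at 37C; B/G FRET substrate, 2 hr room temperature, fluorescence.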
# [13] = qHTS assay to identify small molecule antagonists of the progesterone receptor (PR) signaling pathway - cell viability counter screen (AID 1346798); also: series mostly up to about 92 µM; nearly all actives have a fitted effect of over 50% in size
# Summary of the method: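 Measures cytotoxicity in parallel with the PR antagonist reporter read: HEK293T PR-UAS-bla cells get compound and R5020 for 16 hr, and remaining viable cells are quantified by CellTiter-Glo luminescence.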
# [14] = qHTS assay to identify small molecule agonists of the progesterone receptor (PR) signaling pathway - cell viability counter screen (AID 1346799; calls by dose curve; also: nearly all actives have a fitted effect of over 45% in size)
# Summary of the method: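 Using the same plates as the PR reporter screen, HEK293T PR-UAS-bla cells received compounds for 16 hr at 37C and were then lysed with CellTiter-Glo; luminescence was read 30 min later at room temperature.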
# [15] = qHTS assay to identify small molecule antagonists of the TGF-beta/Smad signaling pathway - cell viability counter screen (AID 1346824); also: nearly all actives have a fitted effect of over 50% in size
# Summary of the method: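 SBE-bla HEK 293T cells, incubated overnight, then compound plus 0.25 ng/mL TGF-beta1 (stock added) for 5 hr at 37 C. Viability was read in the same wells by CellTiter-Glo luminescence after 30 min at room temperature.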
# [16] = qHTS assay to identify small molecule agonists of the TGF-beta/Smad signaling pathway - cell viability counter screen (AID 1346829); also: top concentration of the series differs between compounds; nearly all actives have a fitted effect of over 45% in size
# Summary of the method: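 HEK 293T SBE-bla line, 5 hr compound exposure at 37 C, multiplexed CellTiter-Glo viability read by luminescence.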
# [17] = qHTS assay to identify small molecule agonists of the TGF-beta/Smad signaling pathway (AID 1346859; active = well fitted activation curve with a large enough effect in the signal ratio in the repeat runs, not every such curve was filed as active; the % refers to the signal ratio; also: series mostly up to about 77 µM)
# Summary of the method: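 Beta-lactamase reporter activity downstream of Smad binding elements was measured in stably transfected HEK 293T cells; compounds were incubated for 5 hr, substrate for 2 hr at room temperature.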
# [18] = molecular target: Thyrotropin-releasing hormone receptor (Homo sapiens) (UniProt P34981); test: qHTS assay to identify small molecule antagonists of the thyrotropin-releasing hormone receptor (TRHR) signaling pathway (AID 1346877; active = well fitted inhibition curve with a large enough effect in the repeat runs, not every such curve was filed as active; also: series mostly up to about 51 µM)
# Summary of the method: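 HEK293/TRHR cells, 18 h, 37 °C; Ca2+ dye 2 h; cpd 5 min RT; TRH 1 nM final; fluorescence read 3 min, 1 s intervals; 15 concs, triplicate.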
# [19] = qHTS assay to identify small molecule agonists or antagonists of the thyroid stimulating hormone receptor (TSHR) signaling pathway - wild type cell line counter screen (AID 1259384; calls by dose curve)
# Summary of the method: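 Wild-type Hek293 cells, 800/well, 18 h at 37C, then compound with Ro20-1724 for 30 min RT. cAMP by HTRF (cAMP-d2/anti-cAMP cryptate), 1 h RT, fluorescence read. 15 concentrations, triplicates.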
# [20] = molecular target: Thyrotropin receptor (Homo sapiens) (UniProt P16473); test: qHTS assay to identify small molecule antagonists of the thyroid stimulating hormone receptor (TSHR) signaling pathway (AID 1259385; calls by dose curve; also: nearly all actives have a fitted effect of over 20% in size)
# Summary of the method: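 TSHR-HEK293 cells (800/well) plated 18 h, then compounds with Ro20-1724 and TSH at 1.5 ng/mL final, 30 min at room temperature. cAMP quantified by HTRF (cAMP-d2/anti-cAMP-cryptate, 1 h); 15 concentrations in triplicate.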
# Chain of Estrogen receptor beta (Homo sapiens) (Q92731 whole entry, looked up): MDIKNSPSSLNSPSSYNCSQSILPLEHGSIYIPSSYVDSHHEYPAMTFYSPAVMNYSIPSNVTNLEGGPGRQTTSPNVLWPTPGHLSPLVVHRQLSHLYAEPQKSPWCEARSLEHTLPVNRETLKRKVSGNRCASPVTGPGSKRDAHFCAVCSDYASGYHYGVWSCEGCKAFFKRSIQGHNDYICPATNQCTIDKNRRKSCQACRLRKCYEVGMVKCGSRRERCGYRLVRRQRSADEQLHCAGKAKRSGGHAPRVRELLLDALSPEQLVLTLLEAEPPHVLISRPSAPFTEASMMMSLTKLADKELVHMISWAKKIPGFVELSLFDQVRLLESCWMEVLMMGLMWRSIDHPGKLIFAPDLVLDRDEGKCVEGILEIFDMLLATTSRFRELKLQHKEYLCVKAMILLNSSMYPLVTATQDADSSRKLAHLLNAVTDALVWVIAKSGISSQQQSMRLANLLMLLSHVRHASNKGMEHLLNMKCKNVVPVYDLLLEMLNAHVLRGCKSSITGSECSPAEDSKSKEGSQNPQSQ
# Chain of Androgen receptor (Homo sapiens) (P10275 whole entry, looked up): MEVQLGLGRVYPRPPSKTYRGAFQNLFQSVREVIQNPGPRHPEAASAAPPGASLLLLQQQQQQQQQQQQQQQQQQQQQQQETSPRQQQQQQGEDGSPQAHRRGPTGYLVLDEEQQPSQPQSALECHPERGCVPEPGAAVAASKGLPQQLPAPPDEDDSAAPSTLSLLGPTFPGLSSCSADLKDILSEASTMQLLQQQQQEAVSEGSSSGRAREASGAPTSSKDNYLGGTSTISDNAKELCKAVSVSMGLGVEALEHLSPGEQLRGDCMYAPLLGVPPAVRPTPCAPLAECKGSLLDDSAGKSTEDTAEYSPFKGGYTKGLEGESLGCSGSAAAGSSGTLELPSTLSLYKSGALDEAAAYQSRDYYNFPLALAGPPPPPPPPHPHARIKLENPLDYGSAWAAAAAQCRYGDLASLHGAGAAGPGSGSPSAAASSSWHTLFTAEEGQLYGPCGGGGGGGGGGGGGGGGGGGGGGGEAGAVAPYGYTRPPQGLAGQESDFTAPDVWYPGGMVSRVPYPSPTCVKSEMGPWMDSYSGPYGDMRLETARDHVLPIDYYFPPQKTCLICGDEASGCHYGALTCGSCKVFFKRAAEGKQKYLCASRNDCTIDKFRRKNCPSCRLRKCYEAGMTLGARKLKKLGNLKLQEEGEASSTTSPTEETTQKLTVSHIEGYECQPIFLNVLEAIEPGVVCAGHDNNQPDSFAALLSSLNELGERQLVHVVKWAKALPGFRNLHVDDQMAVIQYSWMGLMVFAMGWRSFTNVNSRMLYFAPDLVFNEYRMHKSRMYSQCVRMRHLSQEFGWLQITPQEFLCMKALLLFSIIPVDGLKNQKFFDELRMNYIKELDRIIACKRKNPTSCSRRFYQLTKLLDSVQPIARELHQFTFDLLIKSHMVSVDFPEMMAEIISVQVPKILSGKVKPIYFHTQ
# Chain of Progesterone receptor (Homo sapiens) (P06401 whole entry, looked up): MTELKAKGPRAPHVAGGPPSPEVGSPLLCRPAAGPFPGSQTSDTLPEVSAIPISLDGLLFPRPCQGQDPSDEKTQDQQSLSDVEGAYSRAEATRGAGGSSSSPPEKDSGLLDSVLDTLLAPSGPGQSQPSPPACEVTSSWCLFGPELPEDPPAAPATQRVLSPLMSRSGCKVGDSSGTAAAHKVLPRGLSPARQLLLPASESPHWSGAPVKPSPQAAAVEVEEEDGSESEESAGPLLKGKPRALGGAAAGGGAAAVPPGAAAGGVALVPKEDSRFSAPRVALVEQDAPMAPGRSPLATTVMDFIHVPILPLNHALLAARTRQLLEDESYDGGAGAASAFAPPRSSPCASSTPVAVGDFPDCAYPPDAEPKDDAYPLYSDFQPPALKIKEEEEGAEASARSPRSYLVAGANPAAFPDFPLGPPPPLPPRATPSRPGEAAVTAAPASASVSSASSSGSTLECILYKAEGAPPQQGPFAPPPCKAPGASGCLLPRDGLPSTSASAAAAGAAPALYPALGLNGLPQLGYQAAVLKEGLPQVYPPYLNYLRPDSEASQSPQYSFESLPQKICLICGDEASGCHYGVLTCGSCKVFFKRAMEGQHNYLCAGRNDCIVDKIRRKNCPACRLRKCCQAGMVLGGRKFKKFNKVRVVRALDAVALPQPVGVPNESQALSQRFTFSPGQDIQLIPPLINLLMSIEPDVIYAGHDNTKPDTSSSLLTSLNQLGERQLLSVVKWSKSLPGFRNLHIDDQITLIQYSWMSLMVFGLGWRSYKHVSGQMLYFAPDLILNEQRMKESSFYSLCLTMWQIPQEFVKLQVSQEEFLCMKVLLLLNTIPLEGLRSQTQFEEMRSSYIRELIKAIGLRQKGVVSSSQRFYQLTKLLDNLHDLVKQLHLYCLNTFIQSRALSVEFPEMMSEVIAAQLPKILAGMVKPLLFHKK
# Chain of Thyrotropin-releasing hormone receptor (Homo sapiens) (P34981 whole entry, looked up): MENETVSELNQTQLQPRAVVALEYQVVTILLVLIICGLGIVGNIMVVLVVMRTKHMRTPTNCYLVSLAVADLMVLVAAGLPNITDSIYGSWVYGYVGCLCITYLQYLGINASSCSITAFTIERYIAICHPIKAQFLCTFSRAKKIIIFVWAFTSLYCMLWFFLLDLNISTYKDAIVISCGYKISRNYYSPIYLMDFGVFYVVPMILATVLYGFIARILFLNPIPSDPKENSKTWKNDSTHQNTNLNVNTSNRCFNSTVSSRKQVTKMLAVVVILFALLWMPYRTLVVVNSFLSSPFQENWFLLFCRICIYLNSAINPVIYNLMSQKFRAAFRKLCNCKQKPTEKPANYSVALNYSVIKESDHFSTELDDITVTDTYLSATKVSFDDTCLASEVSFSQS
# Chain of Estrogen receptor (Homo sapiens) (P03372 whole entry, looked up): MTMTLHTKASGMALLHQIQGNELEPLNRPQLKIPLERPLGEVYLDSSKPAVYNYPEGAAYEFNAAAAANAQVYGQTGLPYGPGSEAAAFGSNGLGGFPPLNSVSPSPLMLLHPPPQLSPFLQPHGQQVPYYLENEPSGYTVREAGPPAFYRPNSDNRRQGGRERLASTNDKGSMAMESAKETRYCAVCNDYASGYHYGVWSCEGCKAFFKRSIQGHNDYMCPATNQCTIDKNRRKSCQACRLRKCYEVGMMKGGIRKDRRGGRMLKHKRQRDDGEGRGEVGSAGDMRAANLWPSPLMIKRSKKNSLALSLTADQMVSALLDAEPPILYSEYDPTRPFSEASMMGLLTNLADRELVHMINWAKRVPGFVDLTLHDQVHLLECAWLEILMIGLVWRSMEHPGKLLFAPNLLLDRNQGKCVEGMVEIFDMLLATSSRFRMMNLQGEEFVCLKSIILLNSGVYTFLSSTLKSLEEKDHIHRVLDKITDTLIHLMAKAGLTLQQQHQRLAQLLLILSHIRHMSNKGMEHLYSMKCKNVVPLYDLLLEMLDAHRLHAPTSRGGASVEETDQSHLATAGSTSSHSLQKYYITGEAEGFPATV
# Chain of Thyrotropin receptor (Homo sapiens) (P16473 whole entry, looked up): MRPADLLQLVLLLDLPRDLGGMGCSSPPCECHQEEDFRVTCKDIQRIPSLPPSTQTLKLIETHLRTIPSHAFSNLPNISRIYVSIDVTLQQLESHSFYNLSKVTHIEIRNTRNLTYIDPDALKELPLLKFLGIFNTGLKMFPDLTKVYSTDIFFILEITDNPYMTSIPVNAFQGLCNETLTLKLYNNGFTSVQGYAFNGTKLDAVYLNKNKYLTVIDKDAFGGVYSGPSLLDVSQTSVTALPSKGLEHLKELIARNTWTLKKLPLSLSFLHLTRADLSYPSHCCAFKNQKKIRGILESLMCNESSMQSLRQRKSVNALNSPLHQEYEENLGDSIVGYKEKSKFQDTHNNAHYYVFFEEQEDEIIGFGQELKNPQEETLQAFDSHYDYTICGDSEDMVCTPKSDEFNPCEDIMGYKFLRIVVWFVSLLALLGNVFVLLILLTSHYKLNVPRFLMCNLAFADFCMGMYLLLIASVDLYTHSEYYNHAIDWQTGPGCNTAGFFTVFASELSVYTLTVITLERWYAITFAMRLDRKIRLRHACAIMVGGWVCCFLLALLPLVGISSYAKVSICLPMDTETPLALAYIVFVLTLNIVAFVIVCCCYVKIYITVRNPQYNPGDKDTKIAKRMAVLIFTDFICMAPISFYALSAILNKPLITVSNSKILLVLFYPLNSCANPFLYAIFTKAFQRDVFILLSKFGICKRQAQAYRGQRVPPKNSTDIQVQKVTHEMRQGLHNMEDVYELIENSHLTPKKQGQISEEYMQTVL
SMILES,outcome [1],Potency [2],outcome [3],Potency [4],Potency [5],Potency [6],Potency [7],Potency [8],Potency [9],Potency [10],Potency [11],outcome [12],Potency [13],Potency [14],outcome [15],Potency [16],outcome [17],outcome [18],outcome [19],outcome [20]
Cc1cc(=O)n(-c2ccccc2)n1C,inactive,inactive,inactive,inactive,inactive,inactive,inactive,inactive,inactive,inactive,inactive,inactive,inactive,inactive,inactive,inactive,inactive,inactive,–,–
CCCCOC(=O)CC(CC(=O)OCCCC)(OC(C)=O)C(=O)OCCCC,inactive,inactive,inactive,inactive,inactive,inactive,–,inactive,–,inactive,inactive,inactive,inactive,inactive,inactive,inactive,inactive,inactive,–,–
C[C@]12C=CC(=O)C=C1CC[C@@H]1[C@@H]2[C@@H](O)C[C@@]2(C)[C@H]1CC[C@]2(O)C(=O)CO,inactive,inactive,inactive,inactive,inactive,inactive,–,–,inactive,inactive,–,–,inactive,inactive,inactive,inactive,inactive,–,–,–
Cc1ccc(C)c(OCCCC(C)(C)C(=O)O)c1,inactive,inactive,inactive,inactive,inactive,inactive,inactive,inactive,inactive,inactive,inactive,inactive,inactive,inactive,inactive,inactive,inactive,–,inactive,inactive
O=c1ccc2ccccc2o1,inactive,inactive,inactive,inactive,inactive,inactive,–,inactive,inactive,inactive,inactive,inactive,inactive,inactive,inactive,inactive,inactive,–,inactive,inactive
Cc1ccc(S(=O)(=O)NC(=O)NN2CCCCCC2)cc1,inactive,inactive,inactive,inactive,inactive,inactive,–,inactive,inactive,inactive,inactive,inactive,inactive,inactive,inactive,inactive,inactive,inactive,inactive,inactive
CC(=O)NS(=O)(=O)c1ccc(N)cc1,inactive,inactive,inactive,inactive,inactive,inactive,–,inactive,inactive,inactive,inactive,inactive,inactive,inactive,inactive,inactive,inactive,inactive,–,–
NNC(=O)c1ccncc1,inactive,inactive,inactive,inactive,inactive,inactive,–,inactive,inactive,inactive,inactive,inactive,inactive,inactive,inactive,inactive,inactive,–,inactive,inactive
Nc1ccc(C(=O)O)cc1,inactive,inactive,inactive,inactive,inactive,inactive,–,inactive,inactive,inactive,inactive,inactive,inactive,inactive,inactive,inactive,inactive,–,inactive,inactive
NC(=O)c1cnccn1,inactive,inactive,inactive,inactive,inactive,inactive and 33.5 µM (active),–,–,inactive,inactive,inactive,inactive,inactive,inactive,inactive,inactive,inactive,inactive,–,–
NC(=O)c1ccccc1O,inactive,inactive,inactive,inactive,inactive,inactive,–,inactive,inactive,inactive,inactive,inactive,inactive,inactive,inactive,inactive,inactive,inactive,inactive,inactive
CCCC(O)C(CC)CO (stereo not drawn),inactive,inactive,inactive,inactive,inactive,inactive,–,–,inactive,inactive,inactive,inactive,inactive,inactive,inactive,inactive,inactive,–,–,–
Nc1ccn([C@H]2CC[C@@H](CO)O2)c(=O)n1,inactive,inactive,inactive,inactive,inactive,inactive,–,–,inactive,inactive,–,–,inactive,inactive,inactive,inactive,inactive,inactive,inactive,inactive
CC(C)(Oc1ccc(C2CC2(Cl)Cl)cc1)C(=O)O (stereo not drawn),inactive,inactive,inactive,inactive,inactive,inactive,inactive,inactive,inactive,inactive,inactive,inactive,inactive,inactive,inactive,inactive,inactive,–,inactive,inactive
Cc1noc(NS(=O)(=O)c2ccc(N)cc2)c1C,inactive,inactive,inactive,inactive,inactive,inactive,–,inactive,inactive,inactive,inactive,inactive,inactive,inactive,–,inactive,inactive,inactive,inactive,inactive
CC(=O)Nc1nnc(S(N)(=O)=O)s1,inactive,inactive,inactive,inactive,inactive,inactive,–,inactive,inactive,inactive,inactive,inactive,inactive,inactive,inactive,inactive,inactive,inactive,inactive,inactive
